# Measurements as given in ChEMBL document CHEMBL3988442, “University of Dundee, Small-Polar-MMV Screening Library” (2021).
# Screen size: about 66,000 compounds; about 960 (1.5%) showed an effect of 50% or more. The sample as a whole holds a higher share of strong results than the screen did.
# System: Trypanosoma brucei
# Assay: Trypanosoma brucei 72 hour study
# Assay type: functional, organism-based
# Design: scale not given: in the data most compounds retested in dose-response had high values
smiles,measurement,setting,value
COc1cc(Oc2cnc3ccccc3n2)ccc1CN1CCCC1,Percent Effect,"30 µM, 30.03 µM",-18.27%
CC1CCCCN1C(=O)c1n[nH]c(=O)c2ccccc12 (centres undefined),Percent Effect,"30.3 µM, […]",-7.93%
Cn1nnc2c1CCN(Cc1ccncc1)C2COCC1CC1.O=C(O)C(F)(F)F.O=C(O)C(F)(F)F (centres undefined),Percent Effect,"30 µM, 30.03 µM",49.24%
CCOCc1ccccc1NC(=O)NCC(C)(O)c1cccs1 (centres undefined),Percent Effect,"30 µM, 30.03 µM",-46.58%
CCOCc1ccccc1NC(=O)NCC(C)(O)c1ccsc1 (centres undefined),Percent Effect,"30 µM, 30.03 µM",56.33%
CCOCc1ccccc1NC(=O)NCC(C)(O)c1cc(C)oc1C (centres undefined),Percent Effect,"30 µM, 30.03 µM",-15.34%
Cc1nonc1CN(C)c1nc(-c2ccco2)nc2c1CCN(C)CC2,Percent Effect,"30 µM, 30.03 µM",-56.96%
Cc1ccc(-c2nc(CCNC(=O)NC3CCN(C)CC3)co2)cc1,Percent Effect,"30 µM, 30.03 µM",6.387%
Cc1ccc(-c2nc(CCNC(=O)NC3CCC(O)CC3)co2)cc1 (centres undefined),Percent Effect,10 µM,-4.374%
same,Percent Effect,"30.3 µM, […]",17.54%
O=C(NCCc1coc(-c2ccc(F)cc2)n1)NC1CC1,Percent Effect,10 µM,99.81%
same,Percent Effect,"30.3 µM, […]",99.45%
O=C(NCCc1coc(-c2ccccc2)n1)NC1CC1,Percent Effect,10 µM,101.4%
same,Percent Effect,"30.3 µM, […]",100%
O=C(NCCc1coc(-c2ccc(F)cc2)n1)NC1CCC(O)CC1 (centres undefined),Percent Effect,"30 µM, 30.03 µM",-16.25%
COc1ccc(-c2nc(CCNC(=O)NC3CCC(O)CC3)co2)cc1 (centres undefined),Percent Effect,"30 µM, 30.03 µM",-54.4%
CO[C@@H]1CN(c2ccccc2)S(=O)(=O)[C@@]12CCN(C(=O)N(C)C)C2,Percent Effect,"30.3 µM, […]",5.082%
O=C1C[C@H]2CC[C@@H](CN1)N2C(=O)CCc1ccsc1,Percent Effect,"30.3 µM, […]",5.085%
CCc1n[nH]c(C2CN(C(=O)c3ncoc3C(C)C)CCO2)n1 (centres undefined),Percent Effect,"30.3 µM, […]",10.22%
COCCN(Cc1cccs1)c1nc(CCN)nc2ccccc12,Percent Effect,"30 µM, 30.03 µM",3.665%
COCCN(CC1CC1)c1nc(CCN)nc2ccccc12,Percent Effect,"30 µM, 30.03 µM",27.63%
COCCN(CC1CC1)c1nc(CCN)nc2sc(C)c(C)c12,Percent Effect,"30 µM, 30.03 µM",105.1%
Cc1sc2nc(CCN)nc(N(CCN(C)C)CC3CCCO3)c2c1C (centres undefined),Percent Effect,"30 µM, 30.03 µM",33.05%
CCN(CCN(C)C)c1nc(CCN)nc2sc(C)c(C)c12,Percent Effect,"30 µM, 30.03 µM",-19.52%
Cc1sc2nc(CCN)nc(N(C)CCCC3CCCO3)c2c1C (centres undefined),Percent Effect,"30 µM, 30.03 µM",73.15%
O=C(O)C(F)(F)F.O=C1CCC2(CCN(Cc3nccs3)CC2)N1Cc1ccccc1,Percent Effect,"30 µM, 30.03 µM",-8.129%
O=C(O)C(F)(F)F.O=C1CC[C@H]2[C@H](CCN2C(=O)C2CCOC2)N1Cc1ccncc1 (some centres undefined),Percent Effect,"30 µM, 30.03 µM",-22.31%
Cc1noc(C)c1CN1C[C@H](OCC2CCN(C)CC2)[C@H]2COC[C@H]21.O=C(O)C(F)(F)F.O=C(O)C(F)(F)F,Percent Effect,"30.3 µM, […]",-21.15%
Cc1nc(COCC2CN(C(=O)N(C)C)Cc3nccn3C2)cs1.O=C(O)C(F)(F)F (centres undefined),Percent Effect,"30.3 µM, […]",-49.05%
CCn1ncc2c1C(COC)CN(Cc1cccnc1)C2.O=C(O)C(F)(F)F.O=C(O)C(F)(F)F.O=C(O)C(F)(F)F (centres undefined),Percent Effect,"30.3 µM, […]",-94.72%
COc1cc(N2CC[C@@H](O)[C@@H]2Cc2ccncc2)ncn1.O=C(O)C(F)(F)F,Percent Effect,"30 µM, 30.03 µM",35.07%
COc1ncccc1-c1ncccc1NC(=O)C(C)C,Percent Effect,"30 µM, 30.03 µM",34.88%
COc1cc(F)ccc1-c1ncccc1NC(=O)C(C)C,Percent Effect,"30 µM, 30.03 µM",52.34%
COc1ccc(F)c(-c2ncccc2NC(=O)C(C)C)c1,Percent Effect,"30 µM, 30.03 µM",20.56%
Cl.Nc1ncnc2nc(C3CCCCN3)ccc12 (centres undefined),Percent Effect,"30.3 µM, […]",5.297%
COCCN1CCC(CN(CC2CCCO2)C(=O)CNC(C)=O)CC1 (centres undefined),Percent Effect,"30 µM, 30.03 µM",3.281%
CCn1cc(CN2CCCN(C(=O)CCn3cc(C)cn3)CC2)cn1,Percent Effect,"30.3 µM, […]",-9.74%
same,Percent Effect,"10 mM, 10 mM as filed; unlikely as a test dose",-22.46%
CCCNC(=O)c1cc(-c2cnc(N3CCCC3)nc2)cn1C,Percent Effect,"30.3 µM, […]",-994.8%
CN(C)CCNC(=O)c1cc(-c2cnc(N3CCCC3)nc2)cn1C.O=C(O)C(F)(F)F,Percent Effect,"30 µM, 30.03 µM",97.37%
CN(C)CCNC(=O)c1cc(-c2cnc(N3CCOCC3)nc2)cn1C.O=C(O)C(F)(F)F,Percent Effect,"30.3 µM, […]",-753.9%
Cl.Cn1nc(C2CCCN(Cc3cc(F)ccc3F)C2)c2nccnc21 (centres undefined),Percent Effect,"30.3 µM, […]",20.63%
CN1[C@@H](C(=O)NCC2CC2)C[C@H]2CN(Cc3ccsc3)C[C@H]21.O=C(O)C(F)(F)F.O=C(O)C(F)(F)F,Percent Effect,"30.3 µM, […]",-48.96%
Cn1nc(COCC2CC2)c2c1CN(CC1CC1)CC2.O=C(O)C(F)(F)F.O=C(O)C(F)(F)F,Percent Effect,"30.3 µM, […]",-59.62%
CC(C)Cc1cc(CNC(=O)c2ccccc2C2CCNC2)no1 (centres undefined),Percent Effect,"30 µM, 30.03 µM",-25.71%
CSc1cccc(CN(C)C(=O)c2ccc(C3CCCNC3)cc2)c1 (centres undefined),Percent Effect,"30 µM, 30.03 µM",45.3%
O=C(NCc1ccc2c(c1)OCO2)c1ccccc1C1CCNC1 (centres undefined),Percent Effect,"30 µM, 30.03 µM",75.73%
CN(Cc1ccc2c(c1)OCO2)C(=O)c1ccc(=O)n(C)c1,Percent Effect,"30.3 µM, […]",-33.31%
CN(Cc1ccc2c(c1)OCO2)C(=O)c1ccc(C2CCCNC2)cc1 (centres undefined),Percent Effect,"30 µM, 30.03 µM",78.75%
O=C(NCc1ccc2c(c1)CCCO2)c1ccccc1C1CCNC1 (centres undefined),Percent Effect,"30 µM, 30.03 µM",-18.86%
CC(C)OCCCN(Cc1ccncc1)Cc1cccc(F)c1F.Cl,Percent Effect,"30.3 µM, […]",-30.88%
N#Cc1ccc(S(=O)(=O)NC(=O)c2csc(-c3ccco3)n2)cc1,Percent Effect,"30.3 µM, […]",2.361%
CCc1ccc(CN2C[C@@H](C)C3(CCN(CC(=O)N(C)C)C3=O)C2)o1.O=C(O)C(F)(F)F (some centres undefined),Percent Effect,"30.3 µM, […]",4.737%
CC(=O)N1N=C(c2cccs2)OC1C(=O)NCc1ccc(C)o1 (centres undefined),Percent Effect,"30.3 µM, […]",9.707%
same,Percent Effect,"10 mM, 10 mM as filed; unlikely as a test dose",-41.55%
O=C(NCCc1ccccc1)NCCN1CCC(c2cccs2)CC1,Percent Effect,"30 µM, 30.03 µM",47.79%
COc1ccc(CCC(=O)NCCN2CCC(c3cccs3)CC2)cc1,Percent Effect,"30 µM, 30.03 µM",100%
CC(=O)NCCN1CCC(c2cccs2)CC1,Percent Effect,"30 µM, 30.03 µM",-43.56%
CC1CCCN(Cc2ccnc(-c3cccnc3)n2)C1.O=C(O)CC(O)(CC(=O)O)C(=O)O (centres undefined),Percent Effect,"30.3 µM, […]",9.831%
O=C(CCCNC(=O)C1CC1)Nc1cnn(-c2ccccc2Cl)c1,Percent Effect,"30 µM, 30.03 µM",60.12%
O=C(CCN1C(=O)CCC1=O)Nc1cnn(-c2ccccc2Cl)c1,Percent Effect,"30 µM, 30.03 µM",-41.29%
CS(=O)(=O)NCCC(=O)Nc1cnn(-c2ccccc2Cl)c1,Percent Effect,"30.3 µM, […]",-13.82%
O=C(O)C(F)(F)F.O=C(O)C(F)(F)F.O=c1ccc2c(n1Cc1ccncc1)CCN(Cc1ccoc1)CC2,Percent Effect,"30 µM, 30.03 µM",-36.06%
Cl.c1nc(CCC2CCCCN2)cc(N2CCCC2)n1 (centres undefined),Percent Effect,"30.3 µM, […]",-10.52%
